Consider 107 compounds from PubChem BioAssay AID624351 (Southern Research Specialized Biocontainment Screening …, 2012).

In all, about 2,400 compounds went through this assay and about 1,400 (58%) were called active.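 How the source made its calls: active means inhibition of 30% or more at any tested dose; inconclusive means primary hits over the limit that were never retested; inactive means the rest.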 So high a share suggests a set chosen from earlier hits. Some of the results follow.

The nature of the experiment: ADP Hunter readout inhibition without MgcRacGAP – biochemical, coupled enzyme counter-screen, artefact control for MgcRacGAP inhibitor project, dose response (AID 624351).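 Further: signal is the ADP detection kit reading of free GDP without any GAP enzyme.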 The following applies: fluorescence, no MgcRacGAP; series mostly up to 80 µM.
Regarding `CCC(C)N1CCN(C(=O)c2cccs2)CC1` (configuration not stated), the IC50 entry is “inactive”.
Regarding `COc1cc2c(cc1N)-c1ccc(N)cc1C2=O`, the IC50 was 16.5 µM (active).
On to `CN(C)C=Nc1ccc2nc3c(cc2c1)[nH]c1ccccc13`, for which the IC50 entry is “inactive”.
For the compound `CN(C)CCNC(C(=O)Nc1cccc(C(F)(F)F)c1)c1ccccc1` (configuration not stated), the IC50 result is “inactive”.
The value for `C#CCOCCOCCOCCNc1nc(N2CCN(C(=O)C([C@@H](C)O)n3cc([C@@H](N)CCCCN)nn3)CC2)nc(N2CCN(C(=O)[C@H](CCCN=C(N)N)n3cc(C(N)[C@@H](C)CC)nn3)CC2)n1` (some centres not stated) was “inactive”.
The value for `COc1ccc(NCc2cc3cc(OC)ccc3[nH]c2=O)cc1` was “inactive”; that for `O=[N+]([O-])c1ccc(N2CCN(CCOCCO)CC2)c([N+](=O)[O-])c1` was “inactive”; that for `CCN(CC)c1ccc(CN2CCC(C(=O)NCc3ccc(C)cc3)CC2)cc1` was “inactive”.
With `COc1cc(C=C2NC(=O)NC2=O)ccc1O` the figure was 19.4 µM (active); with `CCc1ccc(/C(C)=N/NC(=O)CNC(=O)/C=C/c2ccco2)cc1`, “inactive”.
For `COc1cccc(OC)c1C(=O)N1CCN(Cc2ccc3c(c2)OCO3)CC1`, the IC50 result is “inactive”.
With `CCOC(=O)/C(C#N)=C1\C(=O)N(Cc2ccccc2)c2ccccc21` the entry was “inactive”; with `COc1cc(/C=N/NC(=O)c2nc(C)cc(C)n2)ccc1O`, 37.3 µM (active).
As to `CC1CC(=O)N(c2ccc(NCCc3ccc(O)cc3)c([N+](=O)[O-])c2)C1=O` (configuration not stated), the IC50 is 65.3 µM (active).
Turning to `Cc1ccccc1C(OCC(O)CN1CCN(CCO)CC1)c1ccccc1` (configuration not stated), the IC50 entry was “inactive”.
On to `O=[N+]([O-])/C=C/c1ccc2c(ccn2Cc2ccccc2)c1`, for which the IC50 result was “inactive”.
The value for `O=C(O)CN1C(=O)/C(=C/c2ccc(SCc3ccccc3)o2)SC1=S` was “inactive”; that for `COc1ccc2c(c1)-c1nc(/N=C/c3ccccc3O)sc1CC2` was 32.7 µM (active); that for `Nc1cc(Br)c(N)c(Br)c1` was 10.6 µM (active).
As for `O=[N+]([O-])/C=C/c1cc2ccccc2[nH]1`, the IC50 result is “inactive”.
The value for `O=C1c2c([N+](=O)[O-])cc([N+](=O)[O-])cc2S(=O)N1Cc1ccccc1` (configuration not stated) was “inactive”; that for `COc1cc(/C=N/NC(=O)c2ccc3c(c2)OCO3)ccc1O` was 31.9 µM (active).
The value for `CN1C(=O)NC(c2ccc(O)cc2)C2=C1CN(c1ccc(O)cc1)C2=O` (configuration not stated) was 44.7 µM (active); that for `COc1cc(/C=C/C(=O)OCC(=O)NCc2ccc(F)cc2)ccc1O` was 40 µM (active).
With `COc1cccc2c1C(=O)c1c(O)c3c(c(O)c1C2=O)C[C@@](O)(C(=O)CO)C[C@@H]3OC1CC(N)C(O)C(C)O1` (some centres not stated), the IC50 result is “inactive”.
For `CCn1c2ccccc2c2cc(CNCc3ccc(OC)cc3OC)ccc21`, the IC50 entry was “inactive”.
As to `Cc1ccc2nc(N(CCCN(C)C)C(=O)c3ccc4ncsc4c3)sc2c1`, the IC50 result was “inactive”.
For `C=CC[n+]1c(/C=C/c2ccc(OC(C)=O)c(OC)c2)ccc2ccccc21`, the IC50 result was “inactive”.
As for `Cc1cc(C)c(OCC(O)CN2CCN(C(=O)c3ccccc3)CC2)c(C)c1` (configuration not stated), the IC50 entry was “inactive”.
The value for `COc1ccc(NC(=O)C(C)N2CCN(C)CC2)cc1` (configuration not stated) was “inactive”; that for `O=c1c2ccccc2n2c(=S)[nH]nc2n1-c1ccccc1` was 20.6 µM (active); that for `COc1cc(Br)c(CNc2cc(C)ccc2C)cc1OC` was “inactive”.
With `C/C(=N\Nc1nc2ccccc2[nH]1)c1ccc(Cl)s1` the figure was 37.8 µM (active).
The value for `O=C(c1cccs1)N1CCN(Cc2ccncc2)CC1` was “inactive”; that for `C#CCOCCOCCOCCNc1nc(N2CCN(C(=O)[C@H](CCCCN)n3cc([C@@H](N)CC(C)C)nn3)CC2)nc(N2CCN(C(=O)[C@H](CCCCN)n3cc([C@@H](N)CC(C)C)nn3)CC2)n1` was “inactive”.
For `Nc1cc2c(cc1N)-c1ccccc1C2`, the IC50 is 55.6 µM (active).
As for `CCOC(=O)/C(C#N)=C1/C(=O)N(Cc2ccccc2)c2ccccc21`, the IC50 entry is “inactive”.
The value for `CCOc1cc(NC(=O)c2ccccc2C(=O)O)c(OCC)cc1NC(=O)c1ccccc1F` was 65.3 µM (active); that for `CC(=O)N1CCN(c2ccc(Nc3ncnc4c3oc3ccccc34)cc2)CC1` was 42.5 µM (active).
With `COc1cc(/C=N/Nc2ccc(C(=O)O)cc2)ccc1O`, the IC50 was 36.1 µM (active).
Take `O=S(=O)(c1ccccc1)N1N=C(c2ccc(O)cc2)CC1c1ccco1` (configuration not stated): the IC50 entry was “inactive”.
With `OCC1CCCN(C(=S)Nc2ccc(Nc3ccccc3)cc2)C1` (configuration not stated) the figure was 41.7 µM (active).
The value for `Cc1ccc(S(=O)(=O)Oc2ccc(/C=C3/C(=N)N4C(=NC3=O)SN=C4S(C)(=O)=O)cc2)cc1` was “inactive”; that for `C[C@@H]1O[C@@H](OC[C@H]2O[C@@H](Oc3cc(O)c4c(=O)cc(-c5ccc(O)c(O)c5)oc4c3)[C@H](O)[C@@H](O)[C@@H]2O)[C@H](O)[C@H](O)[C@H]1O` was 46 µM (active).
The value for `COc1ccc(NC(=O)Nc2ccc(N(C)C)cc2)cc1` was 21.9 µM (active).
Turning to `COc1cccc(OC)c1OCCCN1CCOCC1`, the IC50 result is “inactive”.
The value for `CCN=C1S/C(=C\c2ccc(O)c(OCC)c2)C(=O)N1CC` was 39 µM (active).
For the compound `O=C(CNCc1ccccn1)Nc1cc(C(F)(F)F)ccc1N1CCOCC1`, the IC50 result is “inactive”.
With `O=C1Nc2ccccc2C1=Nc1ccc2[nH]c3ccccc3c2c1` the figure was 23.4 µM (active); with `Cc1ccc(C2C=NN(c3ccccc3)C2=O)cc1` (configuration not stated), 78.2 µM (active); with `O=C1NC(=NCc2ccccc2)S/C1=C/c1ccc(O)cc1`, 20.1 µM (active).
The value for `O=C(c1ccc(Cl)c(S(=O)(=O)N2CCCCCC2)c1)N1CCN(c2ccc(O)cc2)CC1` was 34.3 µM (active); that for `O=c1ccn(-c2ccccc2)[nH]1` was 51.3 µM (active).
With `COc1ccc(N2CCCC2)c(NC(=O)c2ccc([N+](=O)[O-])o2)c1` the entry was “inactive”; with `CCN1CCN(Cc2ccc(NC(=O)c3ccc(C)c(/C=C/c4cnc(Nc5cc(N6CCNCC6)nc(C)n5)cn4)c3)cc2C(F)(F)F)CC1`, “inactive”; with `CCOc1cc(/C=C2\SC(=O)N=C2N)ccc1O`, 14.3 µM (active).
Consider `CN(C)c1ccc(NS(=O)(=O)c2cc(Cl)ccc2Cl)cc1`, for which the half-inhibitory concentration (IC50) is 50 µM (active).
Turning to `COc1cc(-c2nc3cnccn3c2Nc2ccc(C)cc2)ccc1O`, the IC50 is 45.3 µM (active).
`c1ccc(CNC23CC4CC(CC(C4)C2)C3)nc1`: the IC50 result was “inactive”.
With `CCOC(=O)C1(C)C=C(Nc2ccc(O)cc2)C(=O)N1c1ccc(O)cc1` (configuration not stated) the figure was 19.6 µM (active); with `COc1ccc(NC2CCCN(C(=O)CCN3CCCO3)C2)cc1` (configuration not stated), “inactive”.
With `COc1ccc(NC(=O)c2ccc(NC(=O)CN3CCN(c4ccc(O)cc4)CC3)cc2)cc1` the figure was 76.7 µM (active).
On to `COc1ccccc1N1CCN(/N=C/c2ccc(O)cc2O)CC1`, for which the IC50 is 70.9 µM (active).
With `COc1cccc(-c2cc(C(=O)N3CCN(c4ccc(F)cc4)CC3)no2)c1` the entry was “inactive”; with `Cc1cc(-c2n[nH]c(=S)n2/N=C/c2ccccc2[N+](=O)[O-])n[nH]1`, 83.5 µM (active).
On to `O=c1c2c(nc3cc(-c4ccccc4)[nH]n13)CCS2`, for which the IC50 result was “inactive”.
The value for `COc1cccc(CN2CCC(C(=O)N3CCC(C)CC3)CC2)c1` was “inactive”.
Take `CC(=O)Nc1ccc(OC(=O)c2ccc(Br)c([N+](=O)[O-])c2)cc1`: the IC50 entry was “inactive”.
The value for `CC(C)=NNc1cc([N+](=O)[O-])cc2c1C(=O)N(C)S2=O` (configuration not stated) was “inactive”.
As to `COc1cc(/C=C/C(=O)OCC(=O)NNC(=O)c2cc(Cl)ccc2OC)ccc1O`, the IC50 was 55.8 µM (active).
On to `COc1cc(/C=C2\C(=O)N(C)C(=S)N2C)ccc1O`, for which the half-maximal inhibitory concentration (IC50) is 30.2 µM (active).
Take `COc1ccc(C(=O)/C=C(\C)Nc2ccc(NC(C)=O)cc2)cc1`: the IC50 entry is “inactive”.
The value for `COc1cccc(Nc2ccc(N3CCCCC3)cc2)c1OC` was 8.89 µM (active).
For the compound `COc1ccc(CN2CCC(N(CCc3ccccc3)Cc3ccccc3)CC2)c(OC)c1`, the IC50 result is “inactive”.
For `O=C(CNc1ccc(Oc2ccccc2)cc1)N1CCOCC1`, the IC50 result is “inactive”.
Consider `CN(Cc1ccccc1)C(=O)C1CCCN(Cc2ccc(Cl)cc2)C1` (configuration not stated), for which the IC50 result was “inactive”.
The value for `CC(C(=O)NC1CCCCC1)N1CCN(C)CC1` (configuration not stated) was “inactive”; that for `COc1cc(/C=N/NC(=O)CCN2CCN(C(c3ccccc3)c3ccccc3)CC2)ccc1O` was 53.4 µM (active).
For the compound `Cc1c(Cl)cccc1Nc1n[nH]c(=S)s1`, the IC50 is 78.7 µM (active).
The value for `CCOc1cc(/C=N/NC(=O)CN2CCCCC2)ccc1O` was 55.5 µM (active); that for `Cc1ccc(S(=O)(=O)Nc2ccc(N(C)C)cc2)cc1` was 31.3 µM (active).
With `N#CC1=C(S)N(c2ccc(F)cc2)C2(CCCCC2)NC1=O` the entry was “inactive”; with `Cc1cc(OCCCCCN2CCCC2)ccc1Cl`, “inactive”; with `Cc1cc(=O)[nH]c2c(N=Nc3ccc(O)cc3)c(N)nn12`, 13.2 µM (active).
Regarding `Cc1ccc2c(c1)C(C)CC(C)(C)N2C(=O)CN1CCN(C)CC1` (configuration not stated), the IC50 result is “inactive”.
As to `CCN(CC)c1ccc(/C=N/NC(=O)c2ccoc2C)cc1`, the IC50 result is “inactive”.
The value for `CN=c1scc(C)n1/N=C/c1cc(Br)c(O)c(Br)c1` was 69.6 µM (active); that for `CCN1/C(=C/c2ccc3cc(C)ccc3[n+]2CC)Sc2cc(C)ccc21` was “inactive”.
In the case of `O=C1C=CC(=O)N1c1ccccc1N1C(=O)C=CC1=O`, the IC50 entry is “inactive”.
With `COc1cc(/C=C/C(=O)OCC(=O)c2ccc(OC(F)F)cc2)ccc1O` the figure was 58.2 µM (active); with `Nc1ccccc1Nc1cccc(C(F)(F)F)c1`, 78.3 µM (active).
With `COc1ccc(NC2CCCN(C(=O)c3ccc(C(C)=O)s3)C2)cc1` (configuration not stated), the IC50 is 80.4 µM (active).
As to `O=C(CNCc1cccs1)Nc1ccc(N2CCCCCC2)cc1`, the IC50 entry was “inactive”.
For the compound `COc1ccccc1-n1c(=O)c2c3c(sc2n2c(=S)[nH]nc12)CCC3`, the IC50 was 44.9 µM (active).
With `Cc1ccccc1OCCn1c(=S)[nH]c2c(N)ncnc21` the figure was 68.2 µM (active); with `COc1cc(/C=C/C(=O)OCC(=O)NCCCc2ccccc2)ccc1O`, 33.5 µM (active).
With `CCOc1cccc(CNc2ccc(O)cc2)c1OCc1ccc(Cl)cc1Cl` the entry was “inactive”.
The value for `Oc1ccc(-c2nccs2)cc1` was 31.4 µM (active); that for `COc1cc(/C=C2\SC(=S)N(NC(=O)c3ccncc3)C2=O)ccc1O` was 44.1 µM (active); that for `Cc1cc(-c2n[nH]c(=S)n2/N=C/c2ccc(Br)s2)n[nH]1` was 80.5 µM (active).
With `Oc1ccc(Cl)cc1C=Nc1ccc2c3c(cccc13)CC2`, the IC50 was 14.8 µM (active).
On to `CCn1c(C)nc2cc(C(=O)N/N=C/c3ccc(O)cc3)ccc21`, for which the half-inhibitory concentration (IC50) is 81.6 µM (active).
The value for `COc1cc(/C=N/Nc2nn3cnnc3c3ccccc23)ccc1O` was 58.4 µM (active); that for `CCOC(=O)C1CCN(Cc2cn[nH]c2-c2ccccc2)CC1` was “inactive”.
With `CCC1=NN2C(=N)/C(=C\c3ccc(SCc4ccco4)o3)C(=O)N=C2S1` the entry was “inactive”.
The value for `Cc1nc(/N=C(\N)NC(=O)N2c3ccccc3Sc3ccccc32)nc2ccccc12` was “inactive”.
As to `C/C(=C\C(=O)c1cccnc1)Nc1ccc(O)cc1`, the IC50 was 13.6 µM (active).
